Experimental data: PubChem BioAssay

Assay: mitochondrial membrane potential change in A549 cells, profiling panel, cell-based, JC-1 fluorescence, basal, 24 h, 100 nL (AID 1138);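 note: A549 lung adenocarcinoma cells under basal conditions with no added stimulus; test concentration not given here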
Settings: higher = more signal

Q: For `CCOC(=O)C[C@H]1[C@H](OC(=O)Cc2ccc3c(c2)OCO3)[C@@H](NC(=O)Cc2ccc(OC)cc2)c2cc(OCCCO)ccc2N1C(=O)Cc1ccc(OC)cc1`, which z-score is on record?
A: 1.39

Q: With `COC(=O)[C@@]1(Cc2ccccc2)[C@H]2c3cc(C(=O)N4CCCC4)n(Cc4ccc(OC)c(OC)c4)c3C[C@H]2CN1C(=O)c1ccccc1` as the molecule, how does the z-score read?
A: 1.99

Q: With `[N-]=[N+]=Nc1ccccc1C[C@]1(C(=O)N2CCOCC2)N=C(c2ccc(OCCCO)cc2)O[C@H]1c1ccccc1N=[N+]=[N-]` as the molecule, how does the z-score read?
A: 0.268

Q: With `CC(C)(C)N1CC=CC23O[C@@H]4/C=C\CCCOC(=O)C4[C@H]2C(=O)N(CCCO)[C@@H]3C1=O` (stereo partly specified) as the molecule, how does the z-score read?
A: -0.534

Q: Which z-score does the source give for `COc1ccc(CCNC(=O)[C@@H]2c3ccccc3C(=O)N(Cc3ccccc3OC)[C@H]2c2ccc(CO)cc2)cc1` here?
A: 0.84

Q: Which z-score does the source give for `NC(=O)NCC#Cc1ccc2c(c1)[C@]1(C(=O)N2)[C@H](c2ccc(OCCO)cc2)N2[C@H](c3ccccc3)[C@H](c3ccccc3)OC(=O)[C@H]2[C@@H]1C(=O)O` here?
A: -1.15

Q: Which z-score does the source give for `COc1ccc(C(=O)Nc2ccc3c(c2)[C@@]2(O[C@H](CCO)[C@@H]([Si](C)(C)c4ccc(OC)cc4)[C@@H]2C)C(=O)N3Cc2ccccc2)cc1` here?
A: -1.3

Q: For `COC(=O)C1=CC(CCCO)=CC(c2cccs2)N(Cc2cc3c(cc2Br)OCO3)C=C1C(=O)OC` (stereo unspecified), which z-score is on record?
A: 1.33

Q: With `O=C1O[C@H](c2ccccc2)[C@H](c2ccccc2)N2[C@H]1[C@@H](C(=O)O)[C@]1(C(=O)Nc3ccc(C#CCCO)cc31)[C@H]2c1ccc(OCCO)cc1` as the molecule, how does the z-score read?
A: 0.747

Q: For `CCOC(=O)C[C@H]1[C@H](OC(=O)Cc2ccc3c(c2)OCO3)[C@@H](NC(=O)c2ccc3ccccc3n2)c2cc(OCCCO)ccc2N1C(=O)Cc1ccc(OC)cc1`, which z-score is on record?
A: 1.26

Q: For `O=C(NC1CC1)[C@@H]1c2ccccc2C(=O)N(Cc2cc(C(F)(F)F)cc(C(F)(F)F)c2)[C@H]1c1ccc(CO)cc1`, which z-score is on record?
A: -0.197

Q: Which z-score does the source give for `C=C(/C(=C/C[C@@H](OC(C)=O)c1cccc(OCCO)c1)c1cnc2ccccc2c1)C(C)C` here?
A: 0.41

Q: Which z-score does the source give for `O=C1C2C=CC(C(O)c3cccs3)N(Nc3ccc([N+](=O)[O-])cc3)C2C(=O)N1c1ccccc1` (stereo unspecified) here?
A: -0.908

Q: For `C[N+](C)(C)CCCC[C@@H]1NC(=O)[C@H]2C[C@@H](C(=O)NCCCCCNC(=O)CS)[C@@H](c3cccc(OCCO)c3)N2C1=O`, which z-score is on record?
A: 0.299

Q: For `COCCOC(=O)N1C(=O)[C@@]2(c3cc(C#CCC(C(=O)OC)C(=O)OC)ccc31)[C@H](c1ccc(O)cc1)N1[C@H](c3ccccc3)[C@H](c3ccccc3)OC(=O)[C@H]1[C@@H]2C(=O)Nc1nc2ccccc2s1`, which z-score is on record?
A: -2.1

Q: With `COC(=O)[C@@]1(Cc2ccc(OC)cc2)[C@H]2c3cc(C(=O)N4CCCC4)n(Cc4c(CO)[nH]cc(C)c4=O)c3C[C@H]2CN1C(=O)c1ccccc1` as the molecule, how does the z-score read?
A: 0.534

Q: With `O=C1C[C@]2(c3ccc([N+](=O)[O-])cc3)C(=O)N(C3CC3)c3cc(CO)ccc3[C@H]2N1C1CCCCC1` as the molecule, how does the z-score read?
A: -0.22

Q: Which z-score does the source give for `C=C(COC)/C(=C/C[C@@H](OC(C)=O)c1ccccc1OCCO)c1cnc2ccccc2c1` here?
A: -0.159

Q: Which z-score does the source give for `COCCOC(=O)N1C(=O)[C@@]2(c3cc(C#CC4(O)CCCCCC4)ccc31)[C@H](c1ccc(O)cc1)N1[C@H](c3ccccc3)[C@H](c3ccccc3)OC(=O)[C@H]1[C@@H]2C(=O)N1CCCCCCC1` here?
A: 0.7

Q: With `C=CCOC(=O)[C@@H]1[C@H]2C(=O)O[C@H](c3ccccc3)[C@H](c3ccccc3)N2[C@H](c2ccc(OCCOC(=O)[C@H]3C[C@H]4C(=O)N[C@@H](CCCCN(C)C)C(=O)N4[C@H]3c3ccc(O)cc3)cc2)[C@@]12C(=O)Nc1ccc(I)cc12` as the molecule, how does the z-score read?
A: -0.641

Q: For `COC(=O)C[C@H]1O[C@@]2(C[C@@H]1[Si](C)(C)C)C(=O)N(C)c1ccccc12`, which z-score is on record?
A: 1.63

Q: With `C=CCC(OC(C)=O)[C@@H]1[C@@H](N(Cc2cc3ccccc3o2)C(=O)c2cccc3ccccc23)c2cc(OCCCO)ccc2N1C(=O)c1ccc2ccccc2n1` (stereo partly specified) as the molecule, how does the z-score read?
A: -0.0913

Q: For `COC(=O)[C@@]1(Cc2ccc(OC)cc2)[C@H]2c3cc(C(=O)N4CCCC4)n(CCn4cc([N+](=O)[O-])nc4C)c3C[C@H]2CN1C(=O)c1ccccc1`, which z-score is on record?
A: 1.33

Q: With `CCCCCC1=C2CNC(CC(C)C)(C(=O)OC)C=C2C(C)C1=O` (stereo unspecified) as the molecule, how does the z-score read?
A: 0.326

Q: Which z-score does the source give for `O=C1C=C(c2ccccc2)C(=O)C2=C1CC([C@H]1Oc3ccccc3S(=O)(=O)N3CCC[C@@H]13)=CC2` here?
A: -1.32

Q: With `COCCOC(=O)N1C(=O)[C@@]2(c3cc(C#CCC(C(=O)OC)C(=O)OC)ccc31)[C@H](C(=O)Nc1nc3ccccc3s1)[C@H]1C(=O)O[C@H](c3ccccc3)[C@H](c3ccccc3)N1[C@@H]2c1ccc(O)cc1` as the molecule, how does the z-score read?
A: -2.26
